“And” between values parts separate entries of the source, which are not always exact repeats. Identical values can stand only once.
Columns and labels:
[1] = biological target: Rho-associated protein kinase 1 (Homo sapiens) (UniProt Q13464); details: at 1 µM;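 further: reported values are mean percent inhibition of ROCK1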
[2] = biological target: Rho-associated protein kinase 2 (Homo sapiens) (UniProt O75116); details: at 0.1 µM
[3] = biological target: Rho-associated protein kinase 2 (Homo sapiens) (UniProt O75116); details: at 1 µM
[4] = biological target: Ribosomal protein S6 kinase alpha-1 (Homo sapiens) (UniProt Q15418); details: at 0.1 µM
[5] = biological target: Ribosomal protein S6 kinase alpha-1 (Homo sapiens) (UniProt Q15418); details: at 1 µM
[6] = biological target: Ribosomal protein S6 kinase alpha-3 (Homo sapiens) (UniProt P51812); details: at 0.1 µM
[7] = biological target: Ribosomal protein S6 kinase alpha-3 (Homo sapiens) (UniProt P51812); details: at 1 µM
[8] = biological target: Ribosomal protein S6 kinase alpha-2 (Homo sapiens) (UniProt Q15349); details: at 0.1 µM
[9] = biological target: Ribosomal protein S6 kinase alpha-2 (Homo sapiens) (UniProt Q15349); details: at 1 µM
[10] = biological target: Ribosomal protein S6 kinase alpha-6 (Homo sapiens) (UniProt Q9UK32); details: at 0.1 µM
[11] = biological target: Ribosomal protein S6 kinase alpha-6 (Homo sapiens) (UniProt Q9UK32); details: at 1 µM
[12] = biological target: T1, Serine/threonine-protein kinase Sgk1 (Homo sapiens) (UniProt O00141); details: at 0.1 µM
T1 sequence (whole entry): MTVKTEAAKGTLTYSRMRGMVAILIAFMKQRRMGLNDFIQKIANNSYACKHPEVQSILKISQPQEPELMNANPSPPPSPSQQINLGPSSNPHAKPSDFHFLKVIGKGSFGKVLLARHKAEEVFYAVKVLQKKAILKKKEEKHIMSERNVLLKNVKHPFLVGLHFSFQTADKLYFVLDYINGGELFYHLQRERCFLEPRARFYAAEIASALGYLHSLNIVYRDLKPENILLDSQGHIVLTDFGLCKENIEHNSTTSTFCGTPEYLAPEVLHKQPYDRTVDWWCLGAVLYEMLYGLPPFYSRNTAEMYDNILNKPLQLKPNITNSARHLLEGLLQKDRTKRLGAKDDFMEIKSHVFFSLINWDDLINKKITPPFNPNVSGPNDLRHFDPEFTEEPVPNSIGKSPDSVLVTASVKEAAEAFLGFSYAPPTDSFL

[13] = biological target: T1, Serine/threonine-protein kinase Sgk1 (Homo sapiens); details: at 1 µM
[14] = biological target: T2, Serine/threonine-protein kinase Sgk2 (Homo sapiens) (UniProt Q9HBY8); details: at 0.1 µM
T2 sequence (whole entry): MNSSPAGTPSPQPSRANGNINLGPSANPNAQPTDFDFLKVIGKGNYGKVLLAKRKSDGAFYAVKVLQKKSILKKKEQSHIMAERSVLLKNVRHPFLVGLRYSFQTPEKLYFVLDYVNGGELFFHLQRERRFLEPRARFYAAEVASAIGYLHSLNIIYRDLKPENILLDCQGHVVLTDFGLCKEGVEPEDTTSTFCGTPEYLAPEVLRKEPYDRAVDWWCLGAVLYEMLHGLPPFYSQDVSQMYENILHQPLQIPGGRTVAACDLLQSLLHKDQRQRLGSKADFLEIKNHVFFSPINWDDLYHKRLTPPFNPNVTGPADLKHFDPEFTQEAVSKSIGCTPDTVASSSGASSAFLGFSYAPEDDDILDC

[15] = biological target: T2, Serine/threonine-protein kinase Sgk2 (Homo sapiens); details: at 1 µM
[16] = biological target: T3, Serine/threonine-protein kinase Sgk3 (Homo sapiens) (UniProt Q96BR1); details: at 0.1 µM
T3 sequence (whole entry): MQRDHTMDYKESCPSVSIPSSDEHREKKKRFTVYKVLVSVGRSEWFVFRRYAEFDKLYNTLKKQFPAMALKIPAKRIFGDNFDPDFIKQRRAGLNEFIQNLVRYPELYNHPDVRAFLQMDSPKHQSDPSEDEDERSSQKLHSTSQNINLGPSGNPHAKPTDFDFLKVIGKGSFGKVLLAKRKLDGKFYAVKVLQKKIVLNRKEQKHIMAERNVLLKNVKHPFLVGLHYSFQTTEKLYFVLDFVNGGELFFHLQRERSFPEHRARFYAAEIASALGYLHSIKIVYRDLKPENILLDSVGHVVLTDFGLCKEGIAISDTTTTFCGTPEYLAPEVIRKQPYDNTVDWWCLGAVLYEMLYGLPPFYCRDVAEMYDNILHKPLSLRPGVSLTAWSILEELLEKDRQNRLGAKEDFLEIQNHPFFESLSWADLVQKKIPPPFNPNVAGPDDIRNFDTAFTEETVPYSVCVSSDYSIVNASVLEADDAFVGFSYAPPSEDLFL

[17] = biological target: T3, Serine/threonine-protein kinase Sgk3 (Homo sapiens); details: at 1 µM
[18] = biological target: 5'-AMP-activated protein kinase catalytic subunit alpha-1 (Homo sapiens) (UniProt Q13131); details: at 0.1 µM
[19] = biological target: 5'-AMP-activated protein kinase catalytic subunit alpha-1 (Homo sapiens) (UniProt Q13131); details: at 1 µM
[20] = biological target: 5'-AMP-activated protein kinase catalytic subunit alpha-2 (Homo sapiens) (UniProt P54646); details: at 0.1 µM;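 further: mean inhibition measured on the AMPK complex of alpha2, beta1 and gamma1 subunits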
5'-AMP-activated protein kinase catalytic subunit alpha-2 (Homo sapiens), sequence (P54646 whole entry, looked up): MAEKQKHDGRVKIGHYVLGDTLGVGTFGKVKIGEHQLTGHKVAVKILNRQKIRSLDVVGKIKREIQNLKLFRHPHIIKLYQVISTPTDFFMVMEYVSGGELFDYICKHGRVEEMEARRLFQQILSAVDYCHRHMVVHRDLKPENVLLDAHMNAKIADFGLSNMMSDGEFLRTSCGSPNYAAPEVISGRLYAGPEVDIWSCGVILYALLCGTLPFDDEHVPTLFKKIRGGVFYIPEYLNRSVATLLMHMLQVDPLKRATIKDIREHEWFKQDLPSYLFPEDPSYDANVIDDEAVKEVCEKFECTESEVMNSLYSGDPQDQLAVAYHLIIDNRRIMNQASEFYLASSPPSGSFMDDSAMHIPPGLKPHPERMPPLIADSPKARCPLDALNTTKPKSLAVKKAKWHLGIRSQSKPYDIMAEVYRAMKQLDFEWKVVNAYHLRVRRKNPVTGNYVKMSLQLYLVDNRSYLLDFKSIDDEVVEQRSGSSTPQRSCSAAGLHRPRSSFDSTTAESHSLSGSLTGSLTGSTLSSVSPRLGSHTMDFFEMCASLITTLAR

Ribosomal protein S6 kinase alpha-3 (Homo sapiens), sequence (P51812 whole entry): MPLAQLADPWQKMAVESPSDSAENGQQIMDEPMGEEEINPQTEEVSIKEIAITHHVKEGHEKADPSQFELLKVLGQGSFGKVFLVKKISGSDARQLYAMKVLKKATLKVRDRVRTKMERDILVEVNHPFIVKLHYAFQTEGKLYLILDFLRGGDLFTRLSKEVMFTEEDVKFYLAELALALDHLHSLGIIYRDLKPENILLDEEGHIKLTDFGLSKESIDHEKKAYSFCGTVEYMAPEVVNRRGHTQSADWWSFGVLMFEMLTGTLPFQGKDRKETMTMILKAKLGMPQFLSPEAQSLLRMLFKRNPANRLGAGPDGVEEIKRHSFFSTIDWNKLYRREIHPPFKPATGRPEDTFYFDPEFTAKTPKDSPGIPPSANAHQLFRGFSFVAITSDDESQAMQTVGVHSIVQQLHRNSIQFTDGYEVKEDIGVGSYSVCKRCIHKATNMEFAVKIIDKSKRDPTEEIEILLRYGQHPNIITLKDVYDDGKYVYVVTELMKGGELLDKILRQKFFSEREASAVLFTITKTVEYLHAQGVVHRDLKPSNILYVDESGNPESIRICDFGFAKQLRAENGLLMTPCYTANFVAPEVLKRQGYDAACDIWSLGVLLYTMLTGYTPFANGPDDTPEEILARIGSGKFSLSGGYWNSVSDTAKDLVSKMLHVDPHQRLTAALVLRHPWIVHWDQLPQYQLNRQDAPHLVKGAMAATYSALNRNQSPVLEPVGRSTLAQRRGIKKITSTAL
Rho-associated protein kinase 1 (Homo sapiens), sequence (Q13464 2-1354 limits assumed): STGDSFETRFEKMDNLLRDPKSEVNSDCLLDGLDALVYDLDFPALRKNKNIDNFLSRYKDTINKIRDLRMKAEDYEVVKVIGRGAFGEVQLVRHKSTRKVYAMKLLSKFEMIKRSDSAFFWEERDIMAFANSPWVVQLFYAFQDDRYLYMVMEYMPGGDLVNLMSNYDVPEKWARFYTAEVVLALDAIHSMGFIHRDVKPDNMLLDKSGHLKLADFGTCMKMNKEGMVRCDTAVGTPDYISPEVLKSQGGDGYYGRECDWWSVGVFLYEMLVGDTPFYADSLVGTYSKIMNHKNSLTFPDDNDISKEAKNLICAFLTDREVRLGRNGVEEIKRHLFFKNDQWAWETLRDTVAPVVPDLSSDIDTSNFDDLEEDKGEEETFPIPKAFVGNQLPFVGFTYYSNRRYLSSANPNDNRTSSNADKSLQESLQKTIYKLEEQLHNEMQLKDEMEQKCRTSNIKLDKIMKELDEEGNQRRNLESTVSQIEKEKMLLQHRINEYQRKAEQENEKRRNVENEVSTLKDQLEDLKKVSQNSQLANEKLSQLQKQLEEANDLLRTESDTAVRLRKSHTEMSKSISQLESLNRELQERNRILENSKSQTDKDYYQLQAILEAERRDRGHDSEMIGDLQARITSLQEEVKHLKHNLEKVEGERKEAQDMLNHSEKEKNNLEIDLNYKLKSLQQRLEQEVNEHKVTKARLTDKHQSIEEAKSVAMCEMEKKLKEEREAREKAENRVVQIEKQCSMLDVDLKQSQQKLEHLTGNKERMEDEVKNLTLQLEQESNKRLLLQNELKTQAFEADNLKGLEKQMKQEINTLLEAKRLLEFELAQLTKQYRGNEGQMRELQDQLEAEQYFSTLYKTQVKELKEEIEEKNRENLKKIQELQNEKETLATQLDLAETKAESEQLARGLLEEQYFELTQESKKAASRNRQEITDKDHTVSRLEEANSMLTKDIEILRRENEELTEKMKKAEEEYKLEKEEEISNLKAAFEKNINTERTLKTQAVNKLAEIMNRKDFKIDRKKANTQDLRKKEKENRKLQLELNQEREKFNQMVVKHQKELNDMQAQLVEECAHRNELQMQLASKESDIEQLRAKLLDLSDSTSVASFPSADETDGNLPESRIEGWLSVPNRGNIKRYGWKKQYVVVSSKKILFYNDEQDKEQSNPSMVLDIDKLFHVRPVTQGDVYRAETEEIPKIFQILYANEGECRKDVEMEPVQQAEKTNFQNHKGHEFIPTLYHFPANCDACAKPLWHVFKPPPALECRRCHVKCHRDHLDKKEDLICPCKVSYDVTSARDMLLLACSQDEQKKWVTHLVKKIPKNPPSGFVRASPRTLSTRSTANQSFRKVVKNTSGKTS
Ribosomal protein S6 kinase alpha-2 (Homo sapiens), sequence (Q15349 whole entry): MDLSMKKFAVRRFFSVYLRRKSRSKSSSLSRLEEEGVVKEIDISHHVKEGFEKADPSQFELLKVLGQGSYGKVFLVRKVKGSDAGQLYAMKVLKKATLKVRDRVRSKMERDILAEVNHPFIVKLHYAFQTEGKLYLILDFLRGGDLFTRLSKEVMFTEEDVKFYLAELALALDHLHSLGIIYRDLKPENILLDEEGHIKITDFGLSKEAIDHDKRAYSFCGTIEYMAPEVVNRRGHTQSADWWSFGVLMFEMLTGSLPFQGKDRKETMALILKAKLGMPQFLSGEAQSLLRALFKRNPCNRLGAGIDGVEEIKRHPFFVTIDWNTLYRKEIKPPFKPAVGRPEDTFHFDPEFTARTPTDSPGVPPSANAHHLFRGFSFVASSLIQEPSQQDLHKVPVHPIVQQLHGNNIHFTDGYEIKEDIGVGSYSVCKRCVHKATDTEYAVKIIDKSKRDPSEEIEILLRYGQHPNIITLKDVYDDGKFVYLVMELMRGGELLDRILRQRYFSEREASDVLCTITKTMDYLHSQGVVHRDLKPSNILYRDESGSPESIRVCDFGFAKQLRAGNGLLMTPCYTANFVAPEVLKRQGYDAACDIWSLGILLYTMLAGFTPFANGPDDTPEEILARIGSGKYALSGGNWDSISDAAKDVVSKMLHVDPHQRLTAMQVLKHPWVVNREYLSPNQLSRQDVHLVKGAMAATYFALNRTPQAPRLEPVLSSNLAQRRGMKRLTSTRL
Rho-associated protein kinase 2 (Homo sapiens), sequence (O75116 whole entry, looked up): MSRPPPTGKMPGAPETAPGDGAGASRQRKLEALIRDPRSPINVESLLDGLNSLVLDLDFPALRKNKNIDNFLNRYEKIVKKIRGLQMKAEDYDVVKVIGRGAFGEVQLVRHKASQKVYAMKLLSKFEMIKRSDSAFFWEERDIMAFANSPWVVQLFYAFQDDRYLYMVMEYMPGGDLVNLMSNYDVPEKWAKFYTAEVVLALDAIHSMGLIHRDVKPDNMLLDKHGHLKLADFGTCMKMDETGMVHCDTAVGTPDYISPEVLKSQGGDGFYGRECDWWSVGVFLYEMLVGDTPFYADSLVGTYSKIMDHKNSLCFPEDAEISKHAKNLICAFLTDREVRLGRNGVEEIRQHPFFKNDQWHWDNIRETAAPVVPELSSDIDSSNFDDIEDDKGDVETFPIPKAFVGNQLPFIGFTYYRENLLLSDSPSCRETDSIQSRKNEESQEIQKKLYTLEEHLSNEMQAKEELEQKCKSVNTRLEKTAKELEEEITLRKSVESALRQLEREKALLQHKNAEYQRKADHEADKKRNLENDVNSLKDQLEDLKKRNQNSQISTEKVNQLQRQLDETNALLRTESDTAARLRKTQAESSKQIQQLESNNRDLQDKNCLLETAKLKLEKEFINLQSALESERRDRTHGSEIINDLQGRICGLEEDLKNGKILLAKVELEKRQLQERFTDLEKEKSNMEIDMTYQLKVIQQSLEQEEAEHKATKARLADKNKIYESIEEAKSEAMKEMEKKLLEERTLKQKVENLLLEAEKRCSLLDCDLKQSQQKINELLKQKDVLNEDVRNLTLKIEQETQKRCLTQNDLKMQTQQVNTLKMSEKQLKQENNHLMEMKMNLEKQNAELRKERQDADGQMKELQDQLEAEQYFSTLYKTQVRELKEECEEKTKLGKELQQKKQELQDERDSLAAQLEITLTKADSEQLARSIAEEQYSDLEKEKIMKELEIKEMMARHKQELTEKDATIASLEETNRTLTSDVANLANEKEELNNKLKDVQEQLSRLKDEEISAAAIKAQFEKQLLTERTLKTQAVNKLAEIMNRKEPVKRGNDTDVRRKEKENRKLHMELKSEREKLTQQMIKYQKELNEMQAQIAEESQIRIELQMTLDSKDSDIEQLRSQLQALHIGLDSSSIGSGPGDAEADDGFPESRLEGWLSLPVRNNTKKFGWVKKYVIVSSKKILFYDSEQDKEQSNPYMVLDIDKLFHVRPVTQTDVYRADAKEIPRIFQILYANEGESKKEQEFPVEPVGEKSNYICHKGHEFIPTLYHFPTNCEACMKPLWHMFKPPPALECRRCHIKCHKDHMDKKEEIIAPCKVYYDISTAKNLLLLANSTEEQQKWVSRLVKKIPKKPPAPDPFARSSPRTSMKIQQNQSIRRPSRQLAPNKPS

Row | Compound | inhibition [1] | inhibition [2] | inhibition [3] | inhibition [4] | inhibition [5] | inhibition [6] | inhibition [7] | inhibition [8] | inhibition [9] | inhibition [10] | inhibition [11] | inhibition [12] | inhibition [13] | inhibition [14] | inhibition [15] | inhibition [16] | inhibition [17] | inhibition [18] | inhibition [19] | inhibition [20]
1 | COC(=O)Nc1nc2ccc(Oc3ccc(NC(=O)Nc4cc(C(F)(F)F)ccc4F)cc3)cc2s1 | 1.94% | 0.66% | 1.17% | 1.59% | 2.46% | 0.8% | 2.83% | 3.19% | 13.1% | 0.36% | 1.65% | 0.33% | 0.95% | -4.85% | 0.53% | 1.37% | 1.57% | -0.71% | 0.03% | 0.72%
2 | COc1ccccc1-c1cc(/C=C2\C(=O)Nc3ncc(Br)cc32)cc(Br)c1O | 2.31% | 1.89% | 2.15% | 0.44% | 0.08% | 0.16% | 1.15% | 1.52% | 3.85% | -0.23% | 2.05% | 4.47% | 5.53% | 3.23% | 2.58% | 4.46% | 0.16% | 4.85% | 9.85% | 5.58%
3 | N#Cc1cccc(Nc2ncc(-c3ccccc3)o2)c1 | 0.71% | 2% | 6.5% | 0.19% | 3.79% | 0.02% | 1.64% | 1.14% | 1.32% | -0.19% | -0.13% | 2.75% | 7.53% | 1.9% | -1.67% | 2.18% | 5.3% | 1.1% | 1.53% | -0.83%
4 | CS(=O)(=O)Nc1ccc(-c2ccc3c(NC(=O)C4CC4)n[nH]c3c2)cc1 | 1.98% | 0.25% | -0.32% | 1.25% | 1.36% | 0.62% | 0.96% | 0.73% | 3.79% | 1.37% | 3.46% | 3.96% | 2.95% | 0.2% | 4.06% | 2.22% | 0.14% | 3.58% | 6.37% | 10.3%
5 | O=C(O[C@H]1CN[C@H](C#Cc2cc3ncnc(Nc4ccc(OCc5cccc(F)c5)c(Cl)c4)c3s2)C1)N1CCOCC1 | 1.71% | 4.15% | 8.38% | 1.45% | 6.91% | 1.55% | 5.86% | 2.72% | 3.4% | 2.22% | 1.82% | 3.69% | 4.68% | 6.81% | 6.86% | 7.16% | 6.57% | 4.66% | 4.92% | 4.18%
6 | CN1CCN(Cc2ccc(-c3cc4ncnc(Nc5ccc(OCc6cccc(F)c6)c(Cl)c5)c4s3)o2)CC1 | 2% and 0.89% | 1.84% and 3.91% | 2.16% and 8.24% | 0.86% and 2.44% | 3.31% and 6.74% | 0.78% and 2.19% | 4.15% and 7.1% | 2.32% and 1.76% | 3.34% and 4.93% | 1.22% and 1.16% | 2.87% and 4.99% | 2.87% and 4.63% | 3.57% and 7.64% | 1.23% and 4.49% | 1.46% and 3.55% | 1.48% and 4.43% | 2.48% and 5.69% | 2.4% and 5.32% | 3% and 5.69% | 3.72% and 4.13%
7 | Cc1ccc(-c2cc3c(NC(=O)C4CC4)ncnc3o2)cc1 | 2.27% | 2.81% | 1.43% | 2.52% | 4.28% | 1.27% | 2.17% | 2.35% | 2.3% | 0.9% | 2.4% | 2.2% | 3% | 5.33% | 8.63% | 3.61% | 4.02% | 3.13% | 5.1% | 2.34%
8 | CCN1CCC(C(=O)Nc2n[nH]c3nnc(-c4cccc(F)c4F)cc23)CC1 | -0.9% | 0.68% | -0.77% | 0.15% | 0.28% | 1.06% | 2.16% | -0.71% | 1.38% | 0.8% | 0.55% | 0.58% | 1.25% | 2.32% | 0.65% | -1.34% | 1.23% | 0.5% | 2.46% | 1.01%
9 | O=C1Nc2ccccc2/C1=C1\CCc2cc(O)ccc21 | 2.49% | 2.95% | 3.95% | 5.76% | 28.4% | 4.82% | 27% | 9.8% | 42.1% | 7.24% | 37.6% | 6.47% | 19.2% | 2.24% | 10.2% | 2.61% | 5.81% | 5.27% | 13.4% | 5.22%
10 | Cc1cc(O)cc(C)c1/C=C/c1cncc(C(=O)OC(C)(C)C)c1 | 2.78% | 4.67% | 3.55% | 0.74% | 1.77% | 1.52% | 1.88% | 1.57% | 1.41% | 0.33% | 1.11% | 1.6% | 2.22% | 3.61% | 4.38% | 3.8% | 0.63% | 2.74% | 3.91% | 2.92%
11 | CN(c1ccc(NC(=O)NCCN2CCOCC2)cc1)c1ccnc(Nc2ccc(CS(C)(=O)=O)cc2)n1 | 8.01% | 4.87% | 18.1% | 1.1% | 3.56% | 2.14% | 2.69% | 1.38% | 2.28% | 1.79% | 2.33% | 2.3% | 5% | 1.89% | 3.1% | 4.46% | 2.63% | 3.65% | 4.22% | 0.93%
12 | CNC(=O)c1sc(-n2cnc3cc(OC)c(OC)cc32)cc1OCc1ccccc1C(F)(F)F | 0.26% | 2.94% | 1.36% | 1.1% | 2.58% | 1.77% | 3.02% | 2.72% | 2.3% | 0.81% | 1.47% | 2.16% | 1.23% | 0.8% | 2.63% | 3.8% | 1.89% | 3.22% | 4.14% | 0.14%
13 | CS(=O)(=O)CCNCc1ccc(-c2ccc3ncnc(Nc4ccc(OCc5cccc(C(F)(F)F)c5)cc4)c3c2)o1 | 3.01% | 2.07% | 3.5% | 0.96% | 2.45% | -0.35% | 3.53% | 1.21% | 2.69% | 0.05% | 1.68% | 2.43% | 1.63% | 4.41% | 2.6% | 3.89% | 2.45% | 1.06% | 5.76% | 6.24%
